Hits are enriched below; roughly 1.3% of the tested compounds scored in any of these assays.
NCOA2 inhibitor: human SRC2 (NCOA2) inhibition; 370,000 compounds, 0.17% hits; Q15596; AID 651957; inhibition, % at 9 µM; HEK293 GAL4-SRC2 luciferase reporter, luminescence;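 active means inhibition above the mean inhibition of all tested compounds plus 3 SD, set per campaign, cut at about 52% in these data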
SRC1 inh: inhibits human SRC1 coactivator; Q15788; HEK293 GAL4-SRC1 luciferase reporter, luminescence; inhibition, % at 3.6 µM; 360,000 compounds, 0.12% hits; AID 588354;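 active means inhibition above the campaign mean plus 3 SD, with each screening campaign given its own cutoff, cut at about 60% in these data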
Target sequence (Q15788 whole entry, looked up, the tested form may be a part): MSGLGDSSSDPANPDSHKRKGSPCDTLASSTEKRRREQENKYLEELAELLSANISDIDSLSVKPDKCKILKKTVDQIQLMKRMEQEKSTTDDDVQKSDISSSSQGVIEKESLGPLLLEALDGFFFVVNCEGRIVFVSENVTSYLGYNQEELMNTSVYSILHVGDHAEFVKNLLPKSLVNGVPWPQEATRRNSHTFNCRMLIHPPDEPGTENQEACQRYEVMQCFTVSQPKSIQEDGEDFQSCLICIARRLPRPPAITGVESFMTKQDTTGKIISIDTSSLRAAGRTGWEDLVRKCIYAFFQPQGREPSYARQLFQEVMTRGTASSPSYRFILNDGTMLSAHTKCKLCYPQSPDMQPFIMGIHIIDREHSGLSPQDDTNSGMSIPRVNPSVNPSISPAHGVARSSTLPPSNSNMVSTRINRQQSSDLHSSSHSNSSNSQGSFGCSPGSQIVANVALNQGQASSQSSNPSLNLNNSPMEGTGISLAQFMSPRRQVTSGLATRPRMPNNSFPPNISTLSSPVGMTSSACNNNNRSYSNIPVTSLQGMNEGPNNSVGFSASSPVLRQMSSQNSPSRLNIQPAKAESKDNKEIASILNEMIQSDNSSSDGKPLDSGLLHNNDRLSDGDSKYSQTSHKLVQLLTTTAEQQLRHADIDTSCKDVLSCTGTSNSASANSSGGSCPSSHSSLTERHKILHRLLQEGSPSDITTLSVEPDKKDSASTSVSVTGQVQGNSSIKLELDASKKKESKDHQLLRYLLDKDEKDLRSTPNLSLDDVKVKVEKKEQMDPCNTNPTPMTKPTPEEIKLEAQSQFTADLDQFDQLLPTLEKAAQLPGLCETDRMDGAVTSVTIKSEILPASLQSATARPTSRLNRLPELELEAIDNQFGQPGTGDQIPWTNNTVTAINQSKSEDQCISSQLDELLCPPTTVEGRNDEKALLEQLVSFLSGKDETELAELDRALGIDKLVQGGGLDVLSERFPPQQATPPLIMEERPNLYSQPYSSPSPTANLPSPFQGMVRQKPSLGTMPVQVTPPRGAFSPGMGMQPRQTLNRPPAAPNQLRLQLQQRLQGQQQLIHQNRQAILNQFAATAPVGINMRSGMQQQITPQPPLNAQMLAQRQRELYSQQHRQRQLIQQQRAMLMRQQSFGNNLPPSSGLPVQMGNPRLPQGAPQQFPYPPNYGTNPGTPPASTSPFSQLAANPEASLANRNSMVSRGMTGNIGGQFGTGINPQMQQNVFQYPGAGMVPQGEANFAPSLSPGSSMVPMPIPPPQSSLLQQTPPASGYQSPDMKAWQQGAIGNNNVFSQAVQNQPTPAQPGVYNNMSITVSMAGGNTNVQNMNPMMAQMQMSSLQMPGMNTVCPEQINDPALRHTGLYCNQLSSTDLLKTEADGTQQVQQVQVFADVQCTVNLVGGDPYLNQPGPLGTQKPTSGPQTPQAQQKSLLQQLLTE
Gli-Sufu block: blocks Gli-Sufu signaling in a luciferase reporter | Sufu-KO-LIGHT fibroblasts, Gli luciferase reporter luminescence | inhibition, % at 5 µM | 340,000 compounds, 0.74% hits;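 active means inhibition above about 55%, limit read from the data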
NCOA3 inh: inhibitors of human steroid receptor coactivator 3 (SRC3) | AID 588352 | HEK293 GAL4-SRC3 luciferase reporter, luminescence | inhibition, % at 3.6 µM | 360,000 compounds, 0.17% hits | Q9Y6Q9;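 active means inhibition above a per-campaign cutoff, the mean of all compounds plus 3 SD, cut at about 60% in these data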;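 further: higher means less SRC3-driven luciferase light from the GAL4 reporter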
NR2F2 inh: inhibitors of human COUP-TFII (NR2F2); P24468; HEK293T NGFI-A luciferase reporter, luminescence; inhibition, % at 8.6 µM; 370,000 compounds, 0.7% hits; AID 686940;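 active means inhibition above a per-plate cutoff, mean inhibition of test wells between control levels plus 3 SD, cut at about 38% in these data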;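 further: cells cotransfected with COUP-TFII expression vector driving the NGFI-A reporter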
LRH-1 inv ag: inverse agonists of human LRH-1 (NR5A2). HEK293T StAR-luciferase reporter, LRH-1 transfected, 24 h. inhibition, % at 3.6 µM. 360,000 compounds, 0.13% hits;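 active means inhibition above the mean inhibition of all tested compounds plus 3 SD, cut at about 73% in these data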
Each line names hits and unclear results; the compound was inactive in the other large screens; ! = repeats disagree.

CN(C)c1ccc(/C=C/c2ccc3c4ccccc4ccc3[n+]2-c2ccccc2)cc1	SRC1 inh 70.8, Gli-Sufu block 91.7, NCOA3 inh 77.2, NR2F2 inh 85.0, LRH-1 inv ag 90.9
CC1CCC(C(C)C)C(OC(=O)Cn2c(-c3ccc(F)cc3)[n+](C)c3ccccc32)C1 (centres undefined)	Gli-Sufu block 81, NCOA3 inh 67
CCc1ccc(/C=C2\SC(=S)N(CCCC(=O)Nc3cc(C)on3)C2=O)cc1	NCOA2 inhibitor 76.7 (no result: Gli-Sufu block)
COC(=O)c1cc2sccc2n1Cc1nc(-c2ccc(OC)cc2)oc1C	NR2F2 inh 39
COc1ccc(S[C@]2(C(=O)N3CCOCC3)CC(=O)N(C(=O)C3CC3)[C@@H]2c2ccc(OC)cc2)cc1	none (no result: SRC1 inh, Gli-Sufu block, NCOA3 inh, LRH-1 inv ag)
CC1CCCCN1S(=O)(=O)c1cccc2cccnc12 (centres undefined)	none
CCOC(=O)N(C)[C@H]1C[C@H]2c3cc(-c4ccccc4C)ccc3CCN2C[C@H]1[C@H](C)O	NR2F2 inh 61 (no result: SRC1 inh, Gli-Sufu block, NCOA3 inh, LRH-1 inv ag)
CCCCC(=O)N(C)c1c(C)nc2ccc(C(=O)NCCOc3ccc(OC)cc3)cn12	none (no result: Gli-Sufu block)
CCN1/C(=C/C(=O)c2ccco2)Sc2ccccc21	none
CC(=O)Nc1ccc(NC(=O)c2ccc(-c3ccnn3C)c3ccoc23)cc1	NCOA2 inhibitor 53 (no result: Gli-Sufu block)
CCc1ccc(OCC(=O)Nc2ccncc2)cc1	none
CC(=NNC(=S)N1CCN(c2ccccn2)CC1)c1nccs1	Gli-Sufu block 89 (no result: NCOA2 inhibitor, NR2F2 inh)
CSc1ccccc1OCc1cc(C(=O)NC(C)c2cnn(C)c2)no1 (centres undefined)	none
COc1ccc(C2=CCN(C)C(=O)N2c2ccc([N+](=O)[O-])cc2)cc1	none (no result: SRC1 inh, Gli-Sufu block, NCOA3 inh, LRH-1 inv ag)
CN(Cc1ccco1)S(=O)(=O)c1ccc2c(c1)CCN2C(=O)CC(C)(C)C	none (no result: SRC1 inh, Gli-Sufu block, NCOA3 inh, LRH-1 inv ag)
COc1ccc(C(NC(C)=O)c2ccc3cccnc3c2O)c(OC)c1 (centres undefined)	none (no result: NCOA2 inhibitor, NR2F2 inh)
O=C(CCl)NC(Cc1ccccc1)c1ccccc1 (centres undefined)	NCOA2 inhibitor 56.6
CCOc1ccc(/C=C2\SC(=S)N(CCC(=O)O)C2=O)cc1	NCOA2 inhibitor 70.0
O=C(Nc1cccc2c1CCCC2)c1cc([N+](=O)[O-])ccc1Cl	NCOA2 inhibitor 58
CSc1nc(SCC(N)=O)c2c3c(sc2n1)CN(C)CC3	Gli-Sufu block 99
Cc1cc([N+](=O)[O-])nn1Cc1ccc(C(=O)N/N=C/c2ccc(O)cc2O)cc1	NCOA3 inh 77
COC(=O)[C@H](C(C)C)N(Cc1cn(Cc2ccccc2)nn1)S(=O)(=O)c1ccc(F)cc1Br	none (no result: SRC1 inh, Gli-Sufu block, NCOA3 inh, LRH-1 inv ag)
COC(=O)C1CN(Cc2cn(CCC3OCCO3)nn2)CCS(=O)(=O)N1Cc1ccc(OC)cc1 (centres undefined)	none (no result: SRC1 inh, Gli-Sufu block, NCOA3 inh, LRH-1 inv ag)
COc1cc2ncnc(NCc3ccccc3)c2cc1OC	none
CC(C)(C)c1ccc(-c2cc(N)n[nH]2)cc1	NCOA2 inhibitor 55.0
CCN(CC)c1ccc(C(NC(=O)C(C)C)c2ccc3cccnc3c2O)cc1 (centres undefined)	LRH-1 inv ag 96 (no result: Gli-Sufu block)
CCN(CC)C(=O)CC[C@H]1CC[C@]2(CCCN(C(=O)C(C)(C)C)C2)O1	none (no result: SRC1 inh, Gli-Sufu block, NCOA3 inh, LRH-1 inv ag)
O=C(Nc1c(-c2ccccc2)nc2ncccn12)c1ccccc1	none (no result: SRC1 inh, Gli-Sufu block, NCOA3 inh, LRH-1 inv ag)
CC(=C/c1ccccc1)/C=N/n1c(-c2ccncc2)n[nH]c1=S	SRC1 inh 62.8
Nc1nc2ccccc2cc1C(=O)NCc1ccc(Cl)cc1Cl	none (no result: NCOA2 inhibitor, SRC1 inh, Gli-Sufu block, NCOA3 inh, NR2F2 inh)
CCCN(CC(=O)Nc1ccccc1C)C(=O)CCl	NCOA2 inhibitor 56
CCN(CC)CCNC(=O)c1ccc2c(=O)n(C3CCCC3)c(=S)[nH]c2c1	Gli-Sufu block 70.7
COCCCN1C(=O)[C@H](CC(=O)NCc2cccs2)[C@]2(C(=O)OC)CCCCC=C12	none (no result: SRC1 inh, Gli-Sufu block, NCOA3 inh, LRH-1 inv ag)
COc1cc(-c2nnc(-c3cc(-c4ccccc4)nc4ccccc34)o2)cc(OC)c1OC	NCOA2 inhibitor 94
O=C(Cc1ccccc1F)Nc1nnc(-c2cccnc2)s1	none (no result: SRC1 inh, Gli-Sufu block, NCOA3 inh, LRH-1 inv ag)
O=C(Cc1ccc(N2CCNC2=O)cc1)N1CCCC(Nc2ccc(F)c(F)c2)C1 (centres undefined)	none
O=C(N/N=C/c1ccc(O)cc1O)c1ccc(CN2C(=O)c3cccc4cccc2c34)cc1	NCOA3 inh 68
O=C(Nc1ccc(F)cc1)Nc1nc2ncccn2c1-c1ccc(F)cc1	none (no result: SRC1 inh, Gli-Sufu block, NCOA3 inh, LRH-1 inv ag)
Cc1ccc(-c2nc(C3CCCN(S(=O)(=O)c4ccc(C)c(C)c4)C3)no2)cc1 (centres undefined)	none (no result: SRC1 inh, Gli-Sufu block, NCOA3 inh, LRH-1 inv ag)
O=C(O)CCSc1nnc(-c2ccc3c(c2)OCO3)o1	NCOA2 inhibitor 70
CC(=O)N(Cc1ccc(F)cc1)C1=C(NCCc2ccccc2)C(=O)c2ccccc2C1=O	Gli-Sufu block 75, NR2F2 inh 55
Fc1ccc(Nc2ncnc3sccc23)cc1	none
COc1ccc(-c2noc(C3CCCN(C(=O)Nc4cccc(C)c4)C3)n2)cc1 (centres undefined)	none (no result: SRC1 inh, Gli-Sufu block, NCOA3 inh, LRH-1 inv ag)
CC(=O)O[C@@H]1C[C@H]2C(C)(C)C(=O)C=C[C@]2(C)[C@H]2CC[C@@]3(C)[C@H](c4ccoc4)OC(=O)[C@H]4O[C@]43[C@@]21C	NCOA2 inhibitor 52
COCc1[nH]nc2c1C(c1ccc(C)cc1)NC2=O (centres undefined)	none (no result: SRC1 inh, Gli-Sufu block, NCOA3 inh, LRH-1 inv ag)
COc1ccccc1-c1nnc(Sc2nc([N+](=O)[O-])nn2C)o1	NCOA2 inhibitor 65, SRC1 inh 64, NCOA3 inh 73, LRH-1 inv ag 75
Oc1c(CN2CCN(c3ccccn3)CC2)cc(Cl)c2cccnc12	Gli-Sufu block 70.6 (no result: NCOA2 inhibitor, NR2F2 inh)
O=C1c2c(O)ccc(O)c2C(=O)c2c(NCCNCCO)ccc(NCCNCCO)c21	SRC1 inh 65, Gli-Sufu block 77
CC(C)CC(=O)/C(=C\c1ccc(Cl)cc1Cl)n1cncn1	NCOA3 inh 71 (no result: NCOA2 inhibitor, NR2F2 inh)
Cc1cc(C)c(S(=O)(=O)/N=C2/C=C(Sc3ncn[nH]3)C(=O)c3ccccc32)cc1C	NCOA2 inhibitor 62.2, NCOA3 inh 70.7, NR2F2 inh 62.3
C=CC[n+]1ccc(/C=C2\C=Cc3cc(C)ccc3N2CC)c2ccccc21	Gli-Sufu block 88, NCOA3 inh 73, LRH-1 inv ag 86 (no result: NCOA2 inhibitor, NR2F2 inh)
COC(=O)C1CN(Cc2ccccc2)CCS(=O)(=O)N1Cc1cn(Cc2ccccc2)nn1 (centres undefined)	none (no result: SRC1 inh, Gli-Sufu block, NCOA3 inh, LRH-1 inv ag)
